Test results as given in PubChem BioAssay (NCATS).
Where “and” joins values, the source holds several entries; their conditions need not be identical. Equal values may be shown once. Results filed as inconclusive are left out. Where a call stands in place of a potency, no number is given. Calls of active or inactive are those of the source. Unless noted, the call rests on the fitted dose curve; in most records, active means well fitted curve in the direction sought with a large enough effect; inconclusive means small, poorly fitted or top-dose-only effect, or another doubt; inactive means no such curve, though single readings can be large; an effect the other way counts as inactive or inconclusive.

Assays:
[1] = Validation of Assay for Modulators of Lamin A Splicing (AID 1459; active means well fitted curve in the direction sought with a large enough effect in the signal ratio; the % refers to the signal ratio;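 further: cells exposed to compound for two days before reading; ratio rise marks activators and ratio drop marks inhibitors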)
Procedure, shortened: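 S3 HeLa cells stably expressing a lamin A-EGFP splicing minigene and DsRed2 were seeded at 600 cells/well in Opti-MEM with 2% FBS, pin-dosed, and incubated 48 hrs at 37 °C, 5% CO2. Laser-scanning cytometry (488 nm) gave GFP/RFP total intensity ratio.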

[2] = biological target: DNA repair nuclease/redox regulator APEX1 (Homo sapiens) (UniProt P27695); test: qHTS Validation Assay for Inhibitors of the Human Apurinic/apyrimidinic Endonuclease 1 (APE1) (AID 1705; further: potency means the concentration at half of the fitted maximal effect;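 on activity change, negative = inhibition: TAMRA fluorescence gain over two minutes as APE1 cuts a quenched THF abasic duplex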)
Procedure, shortened: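 Human APE1 was preincubated with compound for 15 min at room temperature, then 50 nM (final) THF-abasic double-stranded DNA substrate bearing 5'-TAMRA and 3'-BHQ-2 was added. Incision-driven fluorescence rise (ex 525/em 598 nm) was read kinetically.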

[3] = Counterscreen for APE1 Inhibitors: Fluorescent Dye Displacement Validation Assay (AID 1707)
Procedure, shortened: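 Reaction mixture of 250 nM Thiazole Orange and 50 nM double-stranded abasic-site DNA was dispensed, compounds were pin-transferred, and fluorescence was read at endpoint (480 nm ex, 540 nm em). Reduced fluorescence indicated dye displacement by DNA binding.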

[4] = biological target: Endonuclease 4 (Escherichia coli (strain K12)) (UniProt P0A6C1); test: Counterscreen for APE1 Inhibitors: qHTS Validation Assay for Inhibitors of Endonuclease IV (AID 1708)
Procedure, shortened: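 Read-out: fluorescence rise (ex 525/em 598 nm) from incision of a TAMRA/BHQ-2 double-stranded THF abasic-site substrate (50 nM), measured kinetically; third-minus-first read difference gave reaction progress. Enzyme 2 nM.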

[5] = qHTS for differential inhibitors of proliferation of Plasmodium falciparum line 7G8 (AID 1815);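 further: parasite growth measured after three days of incubation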; further: potency means the concentration at half of the fitted maximal effect
[6] = qHTS for differential inhibitors of proliferation of Plasmodium falciparum line GB4 (AID 1816); details: Potency: Plasmodium falciparum GB4 proliferation inhibition;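 further: parasite growth measured after 72 h incubation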; further: potency means the concentration at half of the fitted maximal effect
[7] = qHTS Assay for Lipid Storage Modulators (AID 1519; calls by dose curve); details: Drosophila S3 cells, BODIPY lipid droplet/cell ratio, laser cytometry, cells loaded with oleic acid
Procedure, shortened: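 Cells seeded at 5,000 per well were treated with compounds over a concentration series and loaded with oleic acid (400 uM, as added). Lipid droplet fluorescence (488 nm excitation, 500-530 nm channel) was read by laser-scanning cytometry and normalized to 20 uM Triacsin C.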

[8] = biological target: alpha-glucosidase (Oryza sativa, rice) (UniProt Q653V4); test: Counterscreen for Glucocerebrosidase Inhibitors: qHTS Assay for Rice alpha-Glucosidase at pH 5.0 (AID 997)
Procedure, shortened: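 Endpoint fluorogenic assay at pH 5.0: compounds (0.7 nM to 77 uM) titrated against 4 nM rice enzyme and 400 uM 4-MU-alpha-glucoside for 20 min at room temperature; NaOH/glycine stop, read ex 365/em 440 nm, Hill-fitted AC50.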

[9] = biological target: Alpha-galactosidase (Coffea arabica) (UniProt Q42656); test: Counterscreen for Glucocerebrosidase Inhibitors: qHTS Assay for Coffee Bean alpha-Galactosidase at pH 5.9 (AID 998)
Procedure, shortened: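 Enzyme 2 nM + cpd (0.7 nM–77 uM titration) + 4-MU-alpha-Gal 80 uM, pH 5.9 citrate/Tween-20, RT 20 min, NaOH/glycine stop pH 10, fluor 365/440. Normalized to no-enzyme and full-activity controls; Hill-fit AC50.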

[10] = measured here: cell count channel max response
[11] = measured here: lipid channel max response

Chain of DNA repair nuclease/redox regulator APEX1 (Homo sapiens) (P27695 whole entry, looked up): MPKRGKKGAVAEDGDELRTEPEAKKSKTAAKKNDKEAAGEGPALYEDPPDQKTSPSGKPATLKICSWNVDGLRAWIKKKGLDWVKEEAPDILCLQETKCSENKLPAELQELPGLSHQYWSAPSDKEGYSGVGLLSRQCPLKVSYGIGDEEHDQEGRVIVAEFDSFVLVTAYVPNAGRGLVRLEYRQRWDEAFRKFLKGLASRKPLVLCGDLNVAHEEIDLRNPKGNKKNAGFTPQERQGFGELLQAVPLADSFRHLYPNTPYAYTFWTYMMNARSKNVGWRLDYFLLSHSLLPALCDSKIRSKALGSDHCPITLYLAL
Chain of Alpha-galactosidase (Coffea arabica) (Q42656 whole entry, looked up): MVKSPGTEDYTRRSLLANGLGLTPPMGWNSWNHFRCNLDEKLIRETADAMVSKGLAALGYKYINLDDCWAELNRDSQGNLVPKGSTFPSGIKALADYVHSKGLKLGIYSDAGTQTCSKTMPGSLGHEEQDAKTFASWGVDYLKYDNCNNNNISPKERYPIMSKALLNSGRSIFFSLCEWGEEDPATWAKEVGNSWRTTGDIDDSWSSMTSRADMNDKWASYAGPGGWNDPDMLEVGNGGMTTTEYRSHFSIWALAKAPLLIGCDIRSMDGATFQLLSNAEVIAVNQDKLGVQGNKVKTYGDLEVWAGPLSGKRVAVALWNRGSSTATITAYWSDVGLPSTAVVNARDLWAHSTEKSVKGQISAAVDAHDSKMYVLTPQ

CC(C)NC(C)Cc1ccc(I)cc1 (configuration not stated)
outcome [1]: inactive | Potency [2]: 39.8 µM (active) | Potency [3]: inactive | Potency [4]: inactive | Potency [5]: 10 µM (active) | Potency [6]: 11.2 µM (active)

C[C@@H](N)Cc1cnc[nH]1
outcome [1]: inactive | activity change, negative = inhibition ([7]; at 57.5 µM (top of the series)): 0.775% (inactive) | max response [7, 10]: -2.18% | max response [7, 11]: -3.82% | Potency [2]: inactive | Potency [3]: inactive | Potency [6]: inactive

COC(=O)[C@@H](N)CCCN=C(N)N[N+](=O)[O-]
activity change, negative = inhibition ([7]; at 57.5 µM (top of the series)): -4.08% (inactive) | max response [7, 10]: -4.51% | max response [7, 11]: -8.77%

NC(N)=NOCCC(N)C(=O)O (configuration not stated)
outcome [8]: inactive | outcome [9]: inactive | activity change, negative = inhibition ([7]; at 57.5 µM (top of the series)): 1.36% (inactive) and 1.85% (inactive) | max response [7, 10]: 3.95% and -21.7% | max response [7, 11]: 4.87% and -17.2% | Potency [2]: inactive | Potency [5]: inactive | Potency [6]: inactive

C#CC1(O)CCC2C3CCC4=CC(=O)CCC4(C)C3CCC21C (configuration not stated)
activity change, negative = inhibition ([7]; at 57.5 µM (top of the series)): 2.45% (inactive) | max response [7, 10]: 10.4% | max response [7, 11]: 15.6%

CNCCc1ccc(O)c(O)c1
outcome [8]: inactive | outcome [9]: inactive | Potency [2]: inactive | Potency [4]: inactive | Potency [6]: 8.91 µM (active)

CC(=O)OCC1=C(C(=O)O)N2C(=O)[C@@H](N)[C@@H]2SC1
activity change, negative = inhibition ([7]; at 25.7 µM (top of the series)): 1.55% (inactive) | max response [7, 10]: 7.67% | max response [7, 11]: 10.5%

Cc1nc(-c2ccc(-c3ccc(C(=O)N4CCc5cc6c(cc54)C4(CCN(C)CC4)CO6)cc3)c(C)c2)no1
outcome [8]: inactive | outcome [9]: inactive | Potency [2]: inactive | Potency [3]: inactive | Potency [4]: inactive | Potency [5]: 5.01 µM (active) | Potency [6]: 11.2 µM (active)

Cc1c(C(=O)c2cccc3ccccc23)c2cccc3c2n1[C@H](CN1CCOCC1)CO3
outcome [8]: inactive | outcome [9]: inactive | Potency [2]: inactive | Potency [4]: inactive | Potency [6]: 7.94 µM (active)
